Data: the supplement of paper PMC5919970
Structures can show the parent of a compound that is named as a salt. Whole data set: some 2,000 compounds, median “fractional viability relative to vehicle” near 0.92, cut for the lowest 2% near 0.11. The list comes from a sample in which the lowest values are over-represented; it also holds similar structures and randomly drawn compounds.

Test system: TYKNU
Assay: fractional viability relative to vehicle; TYKNU is a high-grade serous ovarian cancer line; higher = less growth inhibition
Conditions: 72 h, genotype: OPA1 knockout (sgOPA1 #2)
Procedure, shortened: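 TYKNU control cells or lentiCRISPRv2 knockout derivatives were seeded at 500 cells per well into drug-stamped 384-well plates holding a ~2100-compound library at 2 or 10 μM, in duplicate. Cells were grown at 37 °C in 5% CO2 in RPMI 1640 with 10% FBS, and drug treatment lasted 72 h. Viability was read by Cell Titer Glo luminescence. Duplicate treatment wells were averaged and normalised to duplicate control wells from the same plate position.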

Structure (SMILES) | fractional viability (2uM) | fractional viability (10uM)
O=C(NNc1ccccc1)c1ccncc1 | 0.769 | 0.792
CC(C)C[C@@H](C=O)NC(=O)[C@H](CC(C)C)NC(=O)[C@H](CC(C)C)NC(=O)OCc1ccccc1 | 0.236 | 0.144
CN1CCN(C2CCN(C(=O)Nc3cc(Oc4ccc(NC(=O)C5(C(=O)Nc6ccc(F)cc6)CC5)c(F)c4)ccn3)CC2)CC1 [Golvatinib (E7050)] | 0.92 | 0.485
C#CC[C@H](c1nc2cc(Cl)ccc2c(=O)n1Nc1ccccc1)N(CCCN)C(=O)c1cccc(Cl)c1F | 0.562 | 0.0443
CNCc1ccc(C)c(NC(=O)c2ccc(Nc3nc(-c4ccccc4)c4ccccc4n3)cc2)c1 | 1.13 | 0.134
COc1ccc(-n2c(SCCCN3C(=O)c4cccc5cccc(c45)C3=O)nnc2-c2ccncc2)cc1 | 0.913 | 0.874
COc1cc2c(cc1OC)CC(=O)N(CCCN(C)C[C@H]1Cc3cc(OC)c(OC)cc31)CC2 [Ivabradine HCl] | 1.02 | 0.967
Cc1[nH]c(/C=C2\C(=O)Nc3ccc(S(=O)(=O)N(C)c4cccc(Cl)c4)cc32)c(C)c1C(=O)N1CCN(C)CC1 | 1.37 | 0.133
COc1ccc(-c2ccc3ncc4c(c3c2)n(-c2ccc(N3CCNCC3)c(C(F)(F)F)c2)c(=O)n4C)cn1 | 0.111 | 0.0546
CC(=O)O/N=C1\C(=O)N(Cc2cc(Cl)ccc2Cl)c2ccc(Cl)cc21 | 1.06 | 0.985
COc1ccc([C@H]2CNC(=O)C2)cc1OC1CCCC1 [S- (+)-Rolipram] | 1.2 | 1.04
Cc1coc2c1C(=O)C(=O)c1c-2ccc2c1CCCC2(C)C [Tanshinone IIA] | 0.599 | 0.327
CCN1CCN(Cc2ccc(C(=O)Nc3ccc(C)c(Oc4ccc5c(c4)CC(=O)N5)c3)cc2C(F)(F)F)CC1 | 0.782 | 0.462
COc1ccc(CCC(=O)Nc2nc3ccc(Cl)cc3s2)cc1OC | 0.989 | 1.04
CNC(=O)[C@@H](NC(=O)[C@H](CC(C)C)[C@H](O)C(=O)NO)C(C)(C)C [Marimastat(BB-2516)] | 0.952 | 0.73
CN1CCC(CNc2ccc3ncc(-c4cccc(OC(F)(F)F)c4)n3n2)CC1 [SGI-1776 free base] | 0.888 | 0.107
CCOC(=O)N[C@@H]1CC[C@@H]2[C@@H](C1)C[C@H]1C(=O)O[C@H](C)[C@H]1[C@H]2/C=C/c1ccc(-c2cccc(F)c2)cn1 [Vorapaxar] | 0.913 | 1.06
CC(C=CC(=O)NO)=CC(C)C(=O)c1ccc(N(C)C)cc1 (configuration not stated) [Trichostatin A (TSA)] | 0.335 | 0.298
COC(=O)c1ccc2c(c1)[nH]c1ncnc(NCCCN3CCCCC3)c12 | 0.785 | 0.985
Cc1ccc(Nc2nccc(N(C)c3ccc4c(C)n(C)nc4c3)n2)cc1S(N)(=O)=O [Pazopanib] | 1.14 | 0.605
Cc1noc(C)c1-c1ccc(-c2cc(C(N)=O)c(NC(N)=O)s2)c(O[C@H]2CCNC2)c1 | 0.847 | 0.778
CN1CCCN(C(=O)c2cccc(-c3ccc(/C=C4/C(=O)Nc5ccc(Cl)cc54)o3)c2)CC1 | 0.132 | 0.0251
Cc1cc(CS(=O)(=O)c2ccccc2)cc(OCc2ccc(CN3CCC[C@@H]3CO)cc2)c1 | 0.843 | 0.875
O=C(O)c1ccc(-c2c[nH]c3ncc(-c4ccccc4)cc23)cc1C1CCCC1 | 0.98 | 1.11

Structure (SMILES) | fractional viability (2uM) | fractional viability (10uM)
CC(C)NCC(O)COc1cccc2ccccc12 (configuration not stated) [Propranolol HCl] | 0.809 | 1.12
CCCCc1oc2ccccc2c1C(=O)c1cc(I)c(OCCN(CC)CC)c(I)c1 [Amiodarone HCl] | 0.994 | 0.867
C=C1/C(=C\C=C2/CCC[C@]3(C)[C@@H]([C@H](C)CCCC(C)(C)O)CC[C@@H]23)C[C@@H](O)C[C@@H]1O [Calcitriol] | 0.965 | 0.937
C[C@H]1O[C@@H](O[C@H]2[C@@H](O)C[C@H](O[C@H]3[C@@H](O)C[C@H](O[C@H]4CC[C@@]5(C)[C@H](CC[C@@H]6[C@@H]5C[C@@H](O)[C@]5(C)[C@@H](C7=CC(=O)OC7)CC[C@]65O)C4)O[C@@H]3C)O[C@@H]2C)C[C@H](O)[C@@H]1O [Digoxin] | 0.141 | 0.0738
CCCCC(C=O)NC(=O)C(CC(C)C)NC(=O)C(CC(C)C)NC(C)=O (configuration not stated) | 0.8 | 0.939
CNc1nc(Nc2cn(C(C)(C)C#N)nc2C)ncc1C(F)(F)F | 0.801 | 0.885
O=C(O)c1cc(=O)c2ccccc2o1 [Chromocarb] | 0.872 | 0.816
CC1(C)CC(=O)c2c(C(F)(F)F)nn(-c3ccc(C(N)=O)c(N[C@H]4CC[C@H](O)CC4)c3)c2C1 | 0.668 | 0.574
Cc1cc(C)nc(NS(=O)(=O)c2ccc(NC(=S)NC(=O)COc3ccc(Br)cc3Cl)cc2)n1 | 0.956 | 0.803
Cc1ccc(NC(=O)Nc2cc(C(F)(F)F)ccc2F)cc1Nc1ccc2c(c1)NC(=O)/C2=C\c1ccc[nH]1 | 0.83 | 0.932
COc1ccc(C[C@H](NC(=O)[C@H](C)NC(=O)CN2CCOCC2)C(=O)N[C@@H](Cc2ccccc2)C(=O)[C@@]2(C)CO2)cc1 | 0.149 | 0.144
NNC(=O)c1ccncc1 [Isoniazid] | 1.01 | 1.08
CC1(C)CCC2=C(O1)c1ccccc1C(=O)C2=O [Beta-Lapachone] | 0.202 | 0.0483
CN1CCC(Nc2nc(Nc3ccc(Oc4ccccc4)cc3)c3c(=O)[nH]cc(Br)c3n2)CC1 | 0.289 | 0.0528
CCN(CC)CCN(Cc1ccc(-c2ccc(C(F)(F)F)cc2)cc1)C(=O)Cn1c(SCc2ccc(F)cc2)nc(=O)c2c1CCC2 | 0.76 | 0.0367
C=C1C(=O)O[C@@H]2/C=C(\C)CC/C=C(\C)CC[C@@H]12 [Costunolide] | 1.15 | 0.522
CS(=O)(=O)N1CCN(Cc2cc3nc(-c4cccc5[nH]ncc45)nc(N4CCOCC4)c3s2)CC1 | 0.824 | 0.658
c1ccc2c(CCNc3ccc(Nc4ccncc4)cc3)c[nH]c2c1 | 0.485 | 0.15
CCCCCOc1ccc(-c2ccc(-c3ccc(C(=O)N[C@H]4C[C@@H](O)[C@@H](O)NC(=O)[C@@H]5[C@@H](O)[C@@H](C)CN5C(=O)[C@H]([C@@H](C)O)NC(=O)[C@H]([C@H](O)[C@@H](O)c5ccc(O)cc5)NC(=O)[C@@H]5C[C@@H](O)CN5C(=O)[C@H]([C@@H](C)O)NC4=O)cc3)cc2)cc1 | 1.02 | 0.857
Cc1ccc(C(=O)N(CCCN)[C@@H](c2nc3cc(Cl)ccc3c(=O)n2Cc2ccccc2)C(C)C)cc1 | 0.71 | 0.309
COc1cc(/C=C/C(=O)N2CCC=CC2=O)cc(OC)c1OC [Piperlongumine] | 0.31 | 0.085
CN1CCN(Cc2ccc(Nc3ncc(Cl)c(Nc4ccccc4S(=O)(=O)N(C)C)n3)cc2)CC1 | 0.451 | 0.421
O=C1O[C@H]([C@@H](O)CO)C([O-])=C1O.[Na+] [Sodium ascorbate] | 1.02 | 0.95
O=C(CSc1nc2c(c(=O)n1-c1ccccc1)SCC2)Nc1ccc(-c2ccccc2)cn1 | 1.09 | 0.948

Structure (SMILES) | fractional viability (2uM) | fractional viability (10uM)
CCn1c(-c2nonc2N)nc2c(C#CC(C)(C)O)ncc(OC[C@H]3CCCNC3)c21 | 1.01 | 0.698
Nc1nc(Nc2ccc3c(c2)CCC(N2CCCC2)CC3)nn1-c1cc2c(nn1)-c1ccccc1CCC2 (configuration not stated) | 0.566 | 0.0864
CCN1CCN(Cc2ccc(Nc3ncc(F)c(-c4cc(F)c5nc(C)n(C(C)C)c5c4)n3)nc2)CC1 | 0.602 | 0.0904
CC(C)(C)c1ccc(S(=O)(=O)NCc2ccc(C(=O)Nc3cccnc3)cc2)cc1 | 0.306 | 0.165
CCOc1nc2cccc(C(=O)O)c2n1Cc1ccc(-c2ccccc2-c2noc(=O)[nH]2)cc1 [Azilsartan] | 0.997 | 1.12
COc1cc2nc(N3CCN(C(=O)C4COc5ccccc5O4)CC3)nc(N)c2cc1OC (configuration not stated) [Doxazosin Mesylate] | 1.1 | 1.22
COc1cc2c(NC3CCN(CC4CCCCC4)CC3)nc(N3CCCN(C(C)C)CC3)nc2cc1OCCCN1CCCCC1 | 0.786 | 0.0322
CCN(CC)CCCC(C)Nc1c2ccc(Cl)cc2nc2ccc(OC)cc12 (configuration not stated) [Quinacrine 2HCl] | 0.837 | 0.105
COc1cc(N2CCC(N)CC2)ccc1Nc1ncc(Cl)c(-c2c[nH]c3ccccc23)n1 | 0.672 | 0.177
CC(=O)c1cc2c(o1)C(=O)c1ccccc1C2=O [Napabucasin] | 0.0542 | 0.0318
O=C(NNc1nc2cc(F)ccc2n2cccc12)c1cnccn1 | 0.576 | 0.643
COc1cc(/C=C/C(=O)N2CCN(CC(=O)N3CCCC3)CC2)cc(OC)c1OC [Cinepazide maleate] | 0.929 | 0.991
COc1ccc([C@@H]2CC(=O)c3c(O)cc(O[C@@H]4O[C@H](CO)[C@@H](O)[C@H](O)[C@H]4O[C@@H]4O[C@@H](C)[C@H](O)[C@@H](O)[C@H]4O)cc3O2)cc1O [Neohesperidin] | 1.11 | 0.888
COc1ncc(-c2ccc3nccc(-c4ccnnc4)c3c2)cc1NS(=O)(=O)c1ccc(F)cc1F | 0.354 | 0.0636
C=CC(=O)Nc1ccc2ncnc(Nc3ccc(OCc4cccc(F)c4)c(Cl)c3)c2c1 | 0.742 | 0.0667
CCCCN1CCCC[C@H]1C(=O)Nc1c(C)cccc1C [Levobupivacaine HCl] | 1.06 | 0.949
COc1cc2c(Oc3ccc4[nH]c(C)cc4c3F)ncnc2cc1OCCCN1CCCC1 [Cediranib (AZD2171)] | 1.1 | 0.181
CNc1cccc(CCOc2ccc3c(c2)CN(CC(F)(F)F)C(=O)[C@H](CC(=O)O)C3)n1 | 0.781 | 0.671
O=C(O)C(Cc1c[nH]c2ccccc12)N1C(=O)c2ccccc2C1=O (configuration not stated) | 0.905 | 0.771
CCC[C@H](N[C@H]1CCc2cc(F)cc(F)c2C1)C(=O)Nc1cn(C(C)(C)CNCC(C)(C)C)cn1 | 0.786 | 0.87
C[C@H](NC(=O)CCc1nc2ccccc2c(=O)[nH]1)c1ccccc1 | 0.861 | 0.876
CC(O)c1cc(C(=O)N[C@@H](C)Cn2ccc(-c3ccc(C#N)c(Cl)c3)n2)n[nH]1 (some centres not stated) | 0.945 | 1.06
O=C(c1cncc(Br)c1)N1CCC(N2CCCC2)CC1 | 0.797 | 0.838
